Measured values taken from PubChem BioAssay (NCI).
This is part of a sample that, as a whole, favours compounds with a hit. Of some 79,000 tested, about 15% had one in any assay. Activity calls are given as the source filed them. Cut-off read from the data, not from the text of the source: active = growth inhibition above about 70%; inactive = the rest.

Tests used:
[1] = NCI Yeast Anticancer Drug Screen. Data for the rad50 strain (AID 155);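 note: 0% = growth of vehicle-only cultures of the same strain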; conditions: S. cerevisiae rad50 strain growth inhibition; at 50.0 µM; stronger effect = higher value
Outline: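 Yeast carrying a defined DNA repair defect were exposed to test compounds, and growth was compared with vehicle-treated controls to give percent inhibition.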

[2] = NCI Yeast Anticancer Drug Screen. Data for the mec2-1 strain (AID 157); conditions: S. cerevisiae mec2-1 strain, at 50.0 µM, stronger effect = higher value
Outline: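 Strain: mec2-1 (DNA repair/cell cycle alteration). Compound exposure, then growth measured; inhibition expressed relative to vehicle.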

[3] = NCI Yeast Anticancer Drug Screen. Data for the sgs1 mgt1 strain (AID 161);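 note: 0% = growth of cultures given vehicle only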; conditions: S. cerevisiae sgs1 mgt1 strain, at 50.0 µM, stronger effect = higher value
Outline: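 Mutant yeast exposed to compound; growth scored against vehicle-only wells.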

[4] = NCI Yeast Anticancer Drug Screen. Data for the cln2 rad14 strain (AID 165);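 note: 0% = growth equal to vehicle treated cultures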; conditions: S. cerevisiae cln2 rad14 strain, at 50.0 µM, stronger effect = higher value
Outline: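 Compounds are applied to the cln2 rad14 yeast strain, and growth is then compared with that of vehicle-treated cultures to give inhibition.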

[5] = NCI Yeast Anticancer Drug Screen. Data for the bub3 strain (AID 167); conditions: S. cerevisiae bub3 mutant strain, at 50.0 µM, stronger effect = higher value
Outline: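 Compounds were applied to a genetically altered yeast strain carrying a cell-cycle control defect. Growth inhibition was scored against vehicle-treated controls.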

[6] = NCI Yeast Anticancer Drug Screen. Data for the mlh1 rad18 strain (AID 175); conditions: S. cerevisiae mlh1 rad18 strain growth inhibition; at 50.0 µM; stronger effect = higher value
Outline: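 Read-out is yeast growth inhibition, calculated against vehicle-only controls. The compound was applied to a strain engineered with DNA damage repair alterations.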

Measured: growth inhibition

Cc1cc(=O)[nH]c(NNC(C#N)c2ccccc2O)n1 (stereo unspecified)
inactive: [1] -19.3% | [2] -27.9% | [3] -22.1% | [4] -12% | [5] 1.5% | [6] -34.8%

COCCCC12C=C(OC)C(=O)C=C1OC(c1cc(OC)c(OC)c(OC)c1)C2C (stereo unspecified)
inactive: [1] 0% | [2] -13.1% | [3] -36% | [4] -18% | [5] -32.5% | [6] -14.5%

CC(=O)COc1ccccc1
inactive: [1] -2.7% | [2] -10.5% | [3] 7.75% | [4] 6.45% | [5] -6.85% | [6] 15.4%

OCc1cccc(F)c1
inactive: [1] -15.4% | [2] -42.6% | [3] -31.4% | [4] 8.1% | [5] -21.4% | [6] -5.35%

CCCCC/C(C)=N\NC(N)=S
inactive: [1] 15.6% | [2] -6.15% | [3] -15.9% | [4] 1.85% | [5] 19.8% | [6] -2.5%

O=C(O)CCCCc1ccc2ccccc2c1
inactive: [1] 4% | [2] 15.4% | [3] 16.4% | [4] 29.2% | [5] 5.95% | [6] 26.8%

CCOc1ccc(/C=C\C(=O)O)cc1
inactive: [1] -1.9% | [2] -19.6% | [3] 8.5% | [4] -5.75% | [5] 1.25% | [6] 1.55%

Cc1nc(Cl)nc2c1C(=O)Nc1ccccc1N2
inactive: [1] 27.2% | [2] 14.4% | [3] 0% | [4] 2.95% | [5] 28.1% | [6] 15.9%

CC1=NN(c2ccccc2)C(=O)C1=C1SCCCS1
inactive: [1] -14.2% | [2] -25.4% | [3] 10.6% | [4] 16.4% | [5] -4.9% | [6] 1.8%

O=c1nc(Sc2ccccc2)ccn1C1OC(CO)C(O)C1O (stereo unspecified)
inactive: [1] -11.5% | [2] -8.95% | [3] -1.45% | [4] 9.35% | [5] 6.55% | [6] 5.95%

CCCCCCCC/C=C/CCCCCCCC(=O)N(CCOC(=O)C(C)(C)C)CCOC(=O)C(C)(C)C
inactive: [1] 37.5% | [2] 9.5% | [3] 25.6% | [4] 24.2% | [5] -2.45% | [6] 39.2%

CC(=O)OCC1OC(n2nnc(CCl)c2CCl)C(OC(C)=O)C(OC(C)=O)C1OC(C)=O (stereo unspecified)
inactive: [1] 38.5% | [2] 8.7% | [3] 0.5% | [4] -3.15% | [5] -0.25% | [6] 8.45%

COC(=O)CCC(=O)CN1C(=O)c2ccccc2C1=O
inactive: [1] 14.8% | [2] 9.1% | [3] 4% | [4] 11.5% | [5] 14.1% | [6] 1.5%

CCOC(=O)C(C(C)=O)C(NO)C(Cl)(Cl)Cl (stereo unspecified)
inactive: [1] 5.4% | [2] 13.6% | [3] 3.4% | [4] 17.1% | [5] 2.2% | [6] -3.05%

CCN(CC)CCNC(=O)c1ccc(NCN2C(=O)NC(c3ccccc3)(c3ccccc3)C2=O)cc1
inactive: [1] -24.1% | [2] 3.4% | [3] 8.45% | [4] 26.3% | [5] 15.7% | [6] 50.8%

C(=N\NC1=NCCCCN1)/c1ccc2ccccc2c1
inactive: [1] 14.1% | [2] -1.75% | [3] -32% | [4] -34.6% | [5] -2.35% | [6] 7.6%

CC1=C(Br)C(=O)C(C(C)C)=CC1=O
inactive: [1] -38.2% | [2] -20.6% | [3] -6.75% | [4] -4.9% | [5] 3.5% | [6] 0.9%

Cc1ccc(N2C(=O)CC3(CCCC3)C2=O)cc1Cl
inactive: [1] 14.6% | [2] -2% | [3] -6.05% | [4] 5.95% | [5] 5% | [6] 21.6%

N/C([S-])=N/N=c1\c(O)c(O)\c1=N/N=C(/N)[S-].[Cu+2]
inactive: [1] -8.6% | [2] -6.6% | [3] -7% | [4] -2.7% | [5] -10.3% | [6] -12.7%

COc1cc([C@@H]2c3cc4c(cc3[C@H](O)[C@H]3COC(=O)[C@@H]23)OCO4)cc(OC)c1OC
inactive: [1] 2.55% | [2] 4.2% | [3] 1.2% | [4] 5.7% | [5] 7.15% | [6] 16.2%

O=C(Nc1ccc(Cl)cc1)Nc1nnc(-c2cc([N+](=O)[O-])cc([N+](=O)[O-])c2)o1
inactive: [1] -2.1% | [2] 20.8% | [3] 28.8% | [4] -13.3% | [5] -32.6% | [6] -2.25%

COc1ccc(C(=O)c2ccc(C(=O)O)cc2)c(OC)c1
inactive: [1] -5.4% | [2] -17.5% | [3] -14.6% | [4] -48.6% | [5] 5.95% | [6] -27.6%

COC(=O)c1ccc(N=Nc2ncc(CC(NC(C)=O)C(=O)OC)[nH]2)cc1 (stereo unspecified)
inactive: [1] -16.9% | [2] -46.9% | [3] 20.9% | [4] -34.5% | [5] 4.2% | [6] -13.4%

C=C1/C=C/C=C(/C)C(=O)Nc2c(C=O)c(O)c3c4c(c(C)c(O)c3c2O)OC(C)(O/C=C/C(OC)C(C)C(OC(C)=O)C(C)C(O)C(C)C1O)C4=O (stereo unspecified)
inactive: [1] 24.1% | [2] 33.5% | [3] 16.4% | [4] 34.2% | [5] 20.4% | [6] 32.5%

Cn1c(N(CCO)CCO)cnc1[N+](=O)[O-]
inactive: [1] 11.7% | [2] 8.8% | [3] -21.8% | [4] -16.4% | [5] -17.6% | [6] -4.8%

CN(C)CCCNC(=O)CCNC(=O)c1cc(NC(=O)c2cc(NC(=O)c3cc(NC(=O)c4nc(NC(=O)CCCNC(=O)c5cc(NC(=O)c6cc(NC(=O)c7cc(NC(=O)c8nccn8C)cn7C)cn6C)cn5C)cn4C)cn3C)cn2C)cn1C
inactive: [1] -17.3% | [2] -31.9% | [3] 23.1% | [4] 28.8% | [5] 15.3% | [6] -46.4%

C/C=C/C(=O)OCCOc1ccccc1-c1ccccc1
inactive: [1] 15.5% | [2] 16.3% | [3] 4.35% | [4] -16.3% | [5] 25.2% | [6] 20.1%

Cc1c2sc3ccccc3[nH]c2nc2[nH]c3ccccc3sc12
inactive: [1] -24.9% | [2] -10.7% | [3] -25.1% | [4] 2.35% | [5] 11% | [6] 0.95%

CCN(CC)CCOC(=O)c1ccc(N=C/C=C/C(C#N)=C/NOC)cc1
inactive: [1] 0.3% | [2] 27.4% | [3] 9.85% | [4] 21.4% | [5] 9.9% | [6] 30.9%

O=C1c2ccccc2CN1c1ccc(O)cc1
inactive: [1] 5.65% | [2] 1.5% | [3] -14.8% | [4] 20.9% | [5] -1.2% | [6] 16.9%

COc1ccccc1NC(N)=S
inactive: [1] -9.1% | [2] -8.5% | [3] 5.65% | [4] 3.25% | [5] -4% | [6] -26.9%

O=S(=O)(N1CCCCC1)N1CCCCC1
inactive: [1] 2.3% | [2] -0.85% | [3] 0.85% | [4] 8.85% | [5] 10.2% | [6] -2.4%

CC(C)(C)CC(C)(C)N1CNC(=S)NC1
inactive: [1] 19% | [2] -1.95% | [3] 18.3% | [4] 10.8% | [5] 21.8% | [6] 16.8%

CCn1c2ccc(N(C)C)cc2c2cc(N(C)C)ccc21
inactive: [1] -25.4% | [2] -38.5% | [3] -24.1% | [4] -38.8% | [5] -18.5% | [6] -52.4%

O=C(NC12CC3CC(NC(=O)c4ccccc4)(CC(C1)c1ccccc13)C2)c1ccccc1
inactive: [1] 42.9% | [2] 40.2% | [3] 57.4% | [4] 27.4% | [5] 52.5% | [6] 38.4%

Clc1ccccc1-c1nc(-c2ccncc2)no1
inactive: [1] 23.3% | [2] -14.9% | [3] -25% | [4] 34.1% | [5] 57.6% | [6] 34%
